Source: the supplement of paper PMC6555819

What was measured:
Assay in all cases: PBM binding z-score (relative to random genomic background probes); higher = stronger binding; sequences stand for … in GC…GCGATTGACAGCGTAGAATGAAGG
[1] = test system: RARb homodimer (NR concentration 270 nM)
In short: (§1)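 Probes were double-stranded and carried 34-nt variable regions with direct-repeat seeds, single-nucleotide variants, half-site ablations and random human genomic background sequences, printed on custom Agilent 4×180K protein-binding microarrays. Arrays were incubated 1 h with ligand-free nuclear receptor dimers in PBS pH 7.4, 2% milk, 0.02% Triton X-100, 1 mM DTT, 0.2 mg/mL BSA and 0.4 mg/ml salmon testes DNA. Antibodies against each partner (one per run) detected binding, and scanned fluorescence was regression-normalized. Binding z-scores use the random background probes as reference.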

[2] = test system: RARg:RXRa (NR concentration 270 nM, RXRa partner concentration 90 nM)
In short: as §1

[3] = test system: RARg homodimer (NR concentration 270 nM)
In short: as §1

[4] = test system: RXRa DBDmut IVT, anti-RXR (DBD mutation: RXRa K156A/R161A, NR concentration 90 nM)
In short: as §1

[5] = test system: RXRa homodimer (NR concentration 180 nM)
In short: as §1

[6] = test system: THRa:RXRa (NR concentration 90 nM, RXRa partner concentration 90 nM)
In short: as §1

[7] = test system: THRa homodimer (NR concentration 90 nM)
In short: as §1

[8] = test system: VDR homodimer (NR concentration 270 nM)
In short: as §1

Sequence: TCTTGTAGATCAACAGGAGGTAAAGAAAGATCGA
- PBM binding z-score [1]: -0.473
- PBM binding z-score [2]: 0.0301
- PBM binding z-score [3]: -0.00391
- PBM binding z-score [4]: 0.122
- PBM binding z-score [5]: 0.423
- PBM binding z-score [6]: 0.237
- PBM binding z-score [7]: -0.482
- PBM binding z-score [8]: -0.385

Sequence: AGAATGAGGTTACCAAAGATCAGAGAAACGCTTG
- PBM binding z-score [1]: 0.638
- PBM binding z-score [2]: 2.17
- PBM binding z-score [3]: 1.6
- PBM binding z-score [4]: 1.04
- PBM binding z-score [5]: 2.47
- PBM binding z-score [6]: 2.64
- PBM binding z-score [7]: 0.519
- PBM binding z-score [8]: 0.185

Sequence: GCGACTGGGGCAAAGCAGGTTATCATAAGGTTGG
- PBM binding z-score [1]: 0.97
- PBM binding z-score [2]: 0.559
- PBM binding z-score [3]: 0.655
- PBM binding z-score [4]: -0.0158
- PBM binding z-score [5]: 0.368
- PBM binding z-score [6]: 2.9
- PBM binding z-score [7]: 0.0261
- PBM binding z-score [8]: -0.46

Sequence: GCGACTGGGGCATCAGCAGGTTACCATTACTTAA
- PBM binding z-score [1]: 1.18
- PBM binding z-score [2]: 0.735
- PBM binding z-score [3]: 0.488
- PBM binding z-score [4]: 0.25
- PBM binding z-score [5]: 0.246
- PBM binding z-score [6]: 0.833
- PBM binding z-score [7]: 0.247
- PBM binding z-score [8]: -0.0861

Sequence: TTACCAAGATGAGCTGAGGTCGTTGATCCAACTC
- PBM binding z-score [1]: 0.571
- PBM binding z-score [2]: 0.267
- PBM binding z-score [3]: -0.226
- PBM binding z-score [4]: 0.162
- PBM binding z-score [5]: 0.858
- PBM binding z-score [6]: 2.68
- PBM binding z-score [7]: 1.56
- PBM binding z-score [8]: 2.02

Sequence: CTCGAAAGGTCGTTCTCAGGTGAGTATACCAAAC
- PBM binding z-score [1]: 2.86
- PBM binding z-score [2]: 5.28
- PBM binding z-score [3]: 3.33
- PBM binding z-score [4]: 3.44
- PBM binding z-score [5]: 4.39
- PBM binding z-score [6]: 4.46
- PBM binding z-score [7]: 1.46
- PBM binding z-score [8]: 2.59

Sequence: CGTCCAAGGTCATAGGAGGTCAGCGAAGACAGAT
- PBM binding z-score [1]: 5.65
- PBM binding z-score [2]: 7.17
- PBM binding z-score [3]: 7.58
- PBM binding z-score [4]: 4.05
- PBM binding z-score [5]: 7.72
- PBM binding z-score [6]: 5.52
- PBM binding z-score [7]: 3.42
- PBM binding z-score [8]: 4.37

Sequence: AGTACGAGGGCACGCTGAGTTGATAGCAGAGTAG
- PBM binding z-score [1]: 1.41
- PBM binding z-score [2]: 2.07
- PBM binding z-score [3]: 2.38
- PBM binding z-score [4]: 2.3
- PBM binding z-score [5]: 1.2
- PBM binding z-score [6]: 1.92
- PBM binding z-score [7]: 0.295
- PBM binding z-score [8]: 2.17

Sequence: TCATATAGGTAATGCAGGTGAAAGTCGGCATCTA
- PBM binding z-score [1]: 0.531
- PBM binding z-score [2]: 0.489
- PBM binding z-score [3]: 0.438
- PBM binding z-score [4]: 1.04
- PBM binding z-score [5]: 0.993
- PBM binding z-score [6]: 1.1
- PBM binding z-score [7]: 0.297
- PBM binding z-score [8]: 0.176

Sequence: CGTCAAAGTTCAACTAAGGTAACGAAAAGCACGC
- PBM binding z-score [1]: 4.12
- PBM binding z-score [2]: 5.98
- PBM binding z-score [3]: 6.71
- PBM binding z-score [4]: 4.46
- PBM binding z-score [5]: 4.91
- PBM binding z-score [6]: 5.09
- PBM binding z-score [7]: 1.67
- PBM binding z-score [8]: 3.6

Sequence: ATGTCTAGGTAAAGTTCAGTGAAAGATCGATAGA
- PBM binding z-score [1]: 2.59
- PBM binding z-score [2]: 2.12
- PBM binding z-score [3]: 2.62
- PBM binding z-score [4]: 1.25
- PBM binding z-score [5]: 1.5
- PBM binding z-score [6]: 1.17
- PBM binding z-score [7]: 0.000451
- PBM binding z-score [8]: 2.39

Sequence: AGTCAAAGTTCACTAGGTAACCTAAGATTCAGCT
- PBM binding z-score [1]: 3.75
- PBM binding z-score [2]: 5.2
- PBM binding z-score [3]: 5.66
- PBM binding z-score [4]: 4.32
- PBM binding z-score [5]: 4.04
- PBM binding z-score [6]: 2.46
- PBM binding z-score [7]: 0.759
- PBM binding z-score [8]: 4.29

Sequence: GATACAGGGTCAGCCAGAGGCCAGAGTATGGAAA
- PBM binding z-score [1]: 3.47
- PBM binding z-score [2]: 6.84
- PBM binding z-score [3]: 4.98
- PBM binding z-score [4]: 1.17
- PBM binding z-score [5]: 4.6
- PBM binding z-score [6]: 3.13
- PBM binding z-score [7]: 0.534
- PBM binding z-score [8]: 0.682

Sequence: CCGACTGCGGCATAAGGTTACCATAAGCCAGCCC
- PBM binding z-score [1]: 0.92
- PBM binding z-score [2]: 0.306
- PBM binding z-score [3]: 0.391
- PBM binding z-score [4]: 0.104
- PBM binding z-score [5]: 0.766
- PBM binding z-score [6]: 2.11
- PBM binding z-score [7]: 1.49
- PBM binding z-score [8]: -0.279

Sequence: TAGCCTAGGTCATTCAGGGGCCTGTATAGAAAGC
- PBM binding z-score [1]: 2.65
- PBM binding z-score [2]: 4.31
- PBM binding z-score [3]: 4.02
- PBM binding z-score [4]: 1.75
- PBM binding z-score [5]: 2.48
- PBM binding z-score [6]: 3.54
- PBM binding z-score [7]: 0.286
- PBM binding z-score [8]: 1.04

Sequence: TAGCCTAGGTCATTGGGCAAGTATAGTACGCATC
- PBM binding z-score [1]: 2.69
- PBM binding z-score [2]: 3.66
- PBM binding z-score [3]: 4.09
- PBM binding z-score [4]: 1.86
- PBM binding z-score [5]: 2.94
- PBM binding z-score [6]: 2.63
- PBM binding z-score [7]: 0.731
- PBM binding z-score [8]: 1.44

Sequence: TCTCGGAGGACACGGAAGGTCAGAGCTCGACATC
- PBM binding z-score [1]: 3.98
- PBM binding z-score [2]: 3.49
- PBM binding z-score [3]: 4.48
- PBM binding z-score [4]: 0.816
- PBM binding z-score [5]: 2.31
- PBM binding z-score [6]: 3.45
- PBM binding z-score [7]: 1.37
- PBM binding z-score [8]: 1.01

Sequence: ACTCGGAGGACAAAGGACAGAGCTACGCCAGTGA
- PBM binding z-score [1]: 1.11
- PBM binding z-score [2]: 1
- PBM binding z-score [3]: 1.64
- PBM binding z-score [4]: 0.398
- PBM binding z-score [5]: 0.0489
- PBM binding z-score [6]: 0.569
- PBM binding z-score [7]: -0.18
- PBM binding z-score [8]: -0.184

Sequence: GCTGTTAGGTCAGGTTGGTCAGCTAACGGGTACG
- PBM binding z-score [1]: 3.34
- PBM binding z-score [2]: 3.03
- PBM binding z-score [3]: 4.11
- PBM binding z-score [4]: 0.92
- PBM binding z-score [5]: 1.42
- PBM binding z-score [6]: 2.84
- PBM binding z-score [7]: 1.69
- PBM binding z-score [8]: 0.688

Sequence: CGAACTAGGTCTGAACAGGACAGTGAAGGATGAT
- PBM binding z-score [1]: 0.0456
- PBM binding z-score [2]: 0.195
- PBM binding z-score [3]: 0.136
- PBM binding z-score [4]: -0.233
- PBM binding z-score [5]: 0.134
- PBM binding z-score [6]: 0.536
- PBM binding z-score [7]: -0.761
- PBM binding z-score [8]: -0.4

Sequence: CGTCCAGGGTCAGAGAGGTCAGTGAATGCCGAGT
- PBM binding z-score [1]: 5.27
- PBM binding z-score [2]: 6.18
- PBM binding z-score [3]: 6.48
- PBM binding z-score [4]: 2.79
- PBM binding z-score [5]: 6.28
- PBM binding z-score [6]: 4.29
- PBM binding z-score [7]: 2.13
- PBM binding z-score [8]: 5.45

Sequence: CCTACTGAGCCAAAAAGGTCATTGATGCCGATAA
- PBM binding z-score [1]: 4.22
- PBM binding z-score [2]: 4.3
- PBM binding z-score [3]: 4.1
- PBM binding z-score [4]: 1.49
- PBM binding z-score [5]: 5.03
- PBM binding z-score [6]: 2.86
- PBM binding z-score [7]: 1.05
- PBM binding z-score [8]: 2.73

Sequence: CCTTAAGGGTCAAGGTTATAGCACGGGTGGTACG
- PBM binding z-score [1]: 4.66
- PBM binding z-score [2]: 6.46
- PBM binding z-score [3]: 6.85
- PBM binding z-score [4]: 2.7
- PBM binding z-score [5]: 6.61
- PBM binding z-score [6]: 3.66
- PBM binding z-score [7]: 1.03
- PBM binding z-score [8]: 2.39

Sequence: TTACCAAGGTGAAGGTCGTTGCTCCCTCTGTAGA
- PBM binding z-score [1]: 2.04
- PBM binding z-score [2]: 1.25
- PBM binding z-score [3]: 1.15
- PBM binding z-score [4]: 0.573
- PBM binding z-score [5]: 1.59
- PBM binding z-score [6]: 2.37
- PBM binding z-score [7]: 1.06
- PBM binding z-score [8]: 1.43

Sequence: CGTCCAAGTTCAGCAGGTCAGTGAAAGCGACGTG
- PBM binding z-score [1]: 3.8
- PBM binding z-score [2]: 3.81
- PBM binding z-score [3]: 3.65
- PBM binding z-score [4]: 3.67
- PBM binding z-score [5]: 2.52
- PBM binding z-score [6]: 1.96
- PBM binding z-score [7]: 0.713
- PBM binding z-score [8]: 3.65

Sequence: AGAAAGAGGTTATACGTAGATCAGGGAAGAAAGT
- PBM binding z-score [1]: 1.42
- PBM binding z-score [2]: 2.21
- PBM binding z-score [3]: 1.59
- PBM binding z-score [4]: 1.23
- PBM binding z-score [5]: 2.93
- PBM binding z-score [6]: 1.52
- PBM binding z-score [7]: 0.336
- PBM binding z-score [8]: 0.623

Sequence: TCATACAGGTAAAAGGTGAAAGTCGGTGTGGTAA
- PBM binding z-score [1]: 2.02
- PBM binding z-score [2]: 2.07
- PBM binding z-score [3]: 1.09
- PBM binding z-score [4]: 1.58
- PBM binding z-score [5]: 3.18
- PBM binding z-score [6]: 1.81
- PBM binding z-score [7]: 0.619
- PBM binding z-score [8]: 0.324

Sequence: TGAATGAGGTTATAAGATCAGCGAACGTTGCAAA
- PBM binding z-score [1]: 0.0466
- PBM binding z-score [2]: 1.48
- PBM binding z-score [3]: 1.05
- PBM binding z-score [4]: 0.409
- PBM binding z-score [5]: 1.9
- PBM binding z-score [6]: 1.61
- PBM binding z-score [7]: -0.141
- PBM binding z-score [8]: 0.262

Sequence: TCTAGTCGGTCACGGAGGTCACACACGACGGGTA
- PBM binding z-score [1]: 5.2
- PBM binding z-score [2]: 5.84
- PBM binding z-score [3]: 6.47
- PBM binding z-score [4]: 1.15
- PBM binding z-score [5]: 5.17
- PBM binding z-score [6]: 3.94
- PBM binding z-score [7]: 2.48
- PBM binding z-score [8]: 3.72
